# From PubChem BioAssay AID720569 (National Center for Advancing Translational Sciences (NCATS), 2013)
# The list shows a part of the results. Inconclusive results are not listed. Calls of active or inactive are those of the source. The call rests on the fitted dose curve; in most records, active means well fitted inhibition curve with a large enough effect; inconclusive means small, poorly fitted or top-dose-only effect; inactive means no such curve, though single readings can be large or run the other way.
# Test system: pyruvate kinase (Trypanosoma brucei)
# Assay: qHTS of Trypanosoma Brucei Inhibitors: Confirmatory Assay for Cherry-picked Compounds; further: nearly all actives have a fitted effect of over 70% in size
# Conditions: recombinant TbPYK, Kinase-Glo ATP luminescence
# Text: Members of the Trypanosomatidae family of parasitic protozoans cause a spectrum of diseases throughout the tropical and subtropical world. Sleeping sickness, caused by two subspecies of Trypanosoma brucei, is endemic to areas of sub-Saharan Africa, while Chagas' disease, a manifestation of Trypanosoma cruzi infection, is prevalent throughout Central and South America. In addition, many species of Leishmania are responsible for a range of cutaneous and visceral diseases, causing ulcers, destructive lesions and kalaazar, a lethal infection of the viscera. These diseases cause severe public health and economic burdens on populations that are often already caught in a tragic cycle of poverty, poor nutrition and disease. Collectively, parasites of the trypanosomatid family infect 30 million people worldwide (~500 million live in endemic areas), and account for ~130K deaths annually. Existing treatments have developed little in the past 50 years, and suffer from toxicity, poor efficacy and resistance; the goal of this project is to develop lead drugs that will be suitable for entry into pre-clinical trials. […] Glycolysis in axenically cultured T. cruzi, representing the intracellular pathogenic stage, is also essential for these parasites. {Engel, 1987} This project aims to discover and optimize selective inhibitors of the glycolytic enzyme pyruvate kinase (PYK) from Trypanosoma brucei, the parasite that causes sleeping sickness. […] Trypanosomatid PYKs show significant differences from their human counterparts including only 47-50% sequence identity and different allosteric and activation properties.{Callens, 1992} To this end, a qHTS was done against the MLSMR to discover inhibitors. NIH Molecular Libraries Probe Production Network [MLPCN] NIH Chemical Genomics Center [NCGC] Grant: MH095452 PI Name: Malcolm Walkinshaw, University of Edinburgh
# Two uL of TbPYK/substrate buffer (columns 1-3, 5-48) are dispensed into Greiner white solid bottom 1536-well assay plates; column 4 receives only TEA buffer as 0x TbPYK controls. Compounds are then transferred via Kalypsys pin tool equipped with 1536-pin array (10 nL slotted pins, V&P Scientific, San Diego, CA). Following addition of compound, 2 uL of ADP (130 uM final concentration, all columns) is added to initiate the reaction. The plates are then incubated at room temperature for 45 minutes. Kinase-Glo Plus reagent is added (3 uL) and plates incubated for 10 minutes, before being transferred to a ViewLux high-throughput CCD imager (PerkinElmer) wherein single end-point measurements of luminescence are acquired using a clear filter. All reagents are diluted in an assay buffer consisting of 50 mM TEA (pH 7.2), 100 mM KCl, 10 mM MgCl2, 0.05% BSA and 0.01% Tween-20. […]
# Potency means the concentration at half of the fitted maximal effect.
row,Compound,Potency
1,Cc1ccc2c(c1)=C/C(=C\c1c(O)[nH]c(=O)[nH]c1=O)C(=O)N=2,17.8 µM (active)
2,COc1ccc(N2C(=O)/C(=C/c3ccco3)C(=O)NC2=S)cc1,14.1 µM (active)
3,O=C1NC(=O)N(c2ccccc2)C(=O)/C1=C/c1ccc([N+](=O)[O-])s1,8.91 µM (active)
4,O=C(O)CCn1cc(C=C2C(=O)NC(=S)NC2=O)c(-c2cccc(Br)c2)n1,6.31 µM (active)
